The source made the active and inactive calls.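 Rule for the calls: active = fitted half-maximal concentration AC50 at or below ten times the highest valid tested dose, with signal falling as DNA is displaced (actives reach about 34 µM in these data); inconclusive = flat fit at moderate signal loss, or poor fit quality; inactive = the rest, including signal rising instead of falling.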
Assay: DNA intercalators displacing acridine orange, dose response, artefact control for KSHV LANA DNA-binding inhibitor project, biochemical, fluorescence polarization, cherry-picked samples, set 2 (AID 504727)
Settings: AC50: Acridine orange-DNA displacement; series mostly up to 35 µM

Row | Structure (SMILES) | AC50
1 | O=C(CCN1C(=O)/C(=C\c2ccco2)SC1=S)Nc1ccc(C(=O)O)c(O)c1 | inactive
2 | O=c1ccc2c(-c3ccccc3S(=O)(=O)O)c3ccc(O)c(O)c3oc-2c1O | inactive
3 | CCOc1ccc(S(=O)(=O)N(C)c2ccc(OCC(=O)NC3=NCCS3)cc2)cc1 | inactive
4 | CC(=O)OCCn1c2nc(=O)[nH]c(=O)c-2nc2cc(C)c(C)cc21 | 0.342 µM (active)
5 | Oc1ccc(-c2nc3ccccn3c2NCc2ccco2)cc1 | inactive
6 | Nc1ccc(C(=O)Nc2ccc3c(O)cc(S(=O)(=O)O)cc3c2)cc1 | inactive
7 | O=C(O)/C=C/c1ccccc1Oc1ccccc1 | inactive
8 | C/C(=N\NC(=O)CCc1c(C)n[nH]c1C)c1ccc([N+](=O)[O-])cc1 | inactive
9 | COc1cccc(NC(=O)CN(C)CC(=O)NCc2ccco2)c1 | inactive
10 | CCC1(c2ccccc2)NC(=O)N(CC(=O)Nc2ccc(OC)nc2)C1=O (stereo not drawn) | 7.64 µM (active)
11 | O=C(NCCCO)c1ccc2nc(-c3ccco3)c(-c3ccco3)nc2c1 | inactive
12 | CCOC(=O)c1sc(NC(=O)CSC(=S)N2CCN(C)CC2)nc1C | inactive
13 | CCOC(=O)C1C2C=CC3(CN(c4cccc(Cl)c4)C(=O)C13)O2 (stereo not drawn) | inactive
14 | COc1ccc(Cl)cc1C(=O)NNC(=O)c1cc2ccccc2o1 | inactive
15 | Cc1cc(NS(=O)(=O)c2ccc(Nc3nc(-c4sc(N)nc4C)cs3)cc2)no1 | inactive
16 | Cc1nn(CC(=O)c2ccc(Br)s2)c(C)c1[N+](=O)[O-] | inactive
17 | C/C(=N\Nc1nc2c(s1)CCCC2)c1ccc(Cl)cc1 | inactive
18 | Cc1ccc(-c2nnn(CC(=O)NC3CCN(Cc4ccccc4)CC3)n2)cc1 | inactive
19 | O=C1C=C(c2ccoc2)N2CCC[C@H]2C1 | inactive

Row | Structure (SMILES) | AC50
20 | CN(C)c1ccc(/C=N/N(CCO)C2=NS(=O)(=O)c3ccccc32)cc1 | 4.28 µM (active)
21 | CCN(CC)C(=O)C1c2ccccc2Oc2ccccc21 | inactive
22 | O=C(O)c1[nH]c2ccccc2c1C(c1cc(Cl)cc([N+](=O)[O-])c1O)c1c(C(=O)O)[nH]c2ccccc12 | inactive
23 | Oc1[nH]c2ccccc2c1N=Nc1ccccc1F | inactive
24 | CC1CCCN(C(=O)C(=O)c2cn(CC(=O)N3CCCCCC3)c3ccccc23)C1 (stereo not drawn) | inactive
25 | O=C1CN=C(Nc2ccccc2Cl)N1Cc1ccc2c(c1)OCO2 | inactive
26 | CSc1ncccc1C(=O)OCCCC(=O)c1ccc(F)cc1 | inactive
27 | COc1cccc2c1C(=O)c1c(O)c3c(c(O)c1C2=O)C[C@@](O)(C(C)=O)C[C@@H]3O[C@H]1C[C@H](N)[C@H](O)[C@H](C)O1 | 1.89 µM (active)
28 | COc1ccc(-c2cc(C(F)(F)F)n3ncc(C(=O)N4CCCCC4c4cccnc4)c3n2)cc1 (stereo not drawn) | inactive
29 | N=C1/C(=C/c2ccc(-c3cccc(C(=O)O)c3)o2)C(=O)N=C2SC(CC(=O)N3CCOCC3)=NN12 | inactive
30 | COc1cccc(/C=N/NC(=O)C(=O)NCc2cccnc2)c1O | inactive
31 | COc1cc(C(=S)N2CCN(c3cccc(Cl)c3)CC2)ccc1O | inactive
32 | O=C(Nc1ccc2c(c1)OCO2)N1CCCc2ccccc21 | inactive
33 | COc1cccc(NC(=S)N2CCN(C(c3ccccc3)c3ccccc3)CC2)c1 | inactive
34 | C=C1c2cccc(O)c2C(O)=C2C(=O)[C@]3(O)C(O)=C(C(N)=O)C(=O)[C@@H](N(C)C)[C@@H]3[C@@H](O)[C@H]12 | inactive
35 | Cc1ccc(C)c(OCC(=O)N(Cc2nnc(-c3ccccc3Cl)o2)C2CC2)c1 | inactive
36 | Cc1cc2nc3c(=O)n(C4CCCCC4)c(=O)[nH]c3nc2cc1N | 10.6 µM (active)
37 | CN1CCN(C(=S)c2ccc(N(C)C)cc2)CC1 | inactive
38 | O=C(N/N=C/c1ccc(N2CCOCC2)cc1)c1ccccn1 | inactive
